Experimental data as given in PubChem BioAssay AID1159580 (chemical genetic matrix, 2015).
Several values for one entry are separate records, joined by “and”; a condition that tells them apart may be missing. Identical values can stand only once. The whole screen tested about 5,500 compounds, of which about 2,000 (36%) were called active. Another 18% or so got no clear call; they are omitted. Cut-off read from the data, not from the text of the source: active = normalized growth mostly below about 0.91 (no sharp cut-off); inconclusive = no clear call, values can overlap the other calls; inactive = mostly above about 0.92. This is one part of the list.

Assay: chemical genetic growth profiling, strain panel (AID 1159580);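 note: tested at 20 µM; growth read once vehicle control cultures reached saturation at 30 °C; 1 = growth at the plate median or of vehicle wells; lower values mean less growth of the strain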
Details: S. cerevisiae deletion strains, growth OD

Measured: normalized growth

C=CC1=C(C(=O)O)N2C(=O)[C@@H](NC(=O)/C(=N/O)c3csc(N)n3)[C@H]2SC1
inactive: locus YAL013W, strain DEP1, stronger effect = lower value 1 | locus YAL021C, strain ccr4, stronger effect = lower value 1.01 | locus YAL026C, strain drs2, stronger effect = lower value 1.02 | locus YAL030W, strain snc1, stronger effect = lower value 1.01 | locus YBL061C, strain skt5, stronger effect = lower value 1.03 | locus YBR009C, strain hhf1, stronger effect = lower value 1 | locus YBR021W, strain FUR4, stronger effect = lower value 1.02 | locus YBR023C, strain chs3, stronger effect = lower value 1.02 | locus YBR171W, strain sec66, stronger effect = lower value 1.03 | locus YBR229C, strain ROT2, stronger effect = lower value 0.992 | locus YBR231C, strain swc5, stronger effect = lower value 1.01 | locus YBR279W, strain paf1, stronger effect = lower value 1.01 | locus YCL011C, strain gbp2, stronger effect = lower value 1.04 | locus YCL016C, strain dcc1, stronger effect = lower value 1.03 | locus YCL029C, strain bik1, stronger effect = lower value 0.987 | locus YCL061C, strain MRC1, stronger effect = lower value 1.04 | locus YCL069W, strain vba3, stronger effect = lower value 1.02 | locus YCR088W, strain abp1, stronger effect = lower value 1.02 | locus YDL005C, strain med2, stronger effect = lower value 1.02 | locus YDL035C, strain GPR1, stronger effect = lower value 1.03 | locus YDL040C, strain nat1, stronger effect = lower value 1.01 | locus YDL074C, strain BRE1, stronger effect = lower value 1.04 | locus YDL101C, strain DUN1, stronger effect = lower value 0.991 | locus YDL134C, strain PPH21, stronger effect = lower value 0.99 | locus YDL185W, strain tfp1, stronger effect = lower value 0.99 | locus YDL192W, strain arf1, stronger effect = lower value 0.986 | locus YDR001C, strain nth1, stronger effect = lower value 1.02 | locus YDR069C, strain doa4, stronger effect = lower value 1.04 | locus YDR101C, strain arx1, stronger effect = lower value 0.99 | locus YDR137W, strain rgp1, stronger effect = lower value 1.03 | locus YDR150W, strain NUM1, stronger effect = lower value 1.01 | locus YDR159W, strain sac3, stronger effect = lower value 1.02 | locus YDR162C, strain NBP2, stronger effect = lower value 1.03 | locus YDR195W, strain ref2 1 | locus YDR297W, strain sur2, stronger effect = lower value 1.03 | locus YDR318W, strain mcm21, stronger effect = lower value 1.01 | locus YDR334W, strain swr1, stronger effect = lower value 1.02 | locus YDR335W, strain msn5, stronger effect = lower value 1.02 | locus YDR388W, stronger effect = lower value 0.995 | locus YDR392W, strain spt3, stronger effect = lower value 1.01 | locus YDR502C, strain sam2, stronger effect = lower value 0.993 | locus YEL003W, strain gim4, stronger effect = lower value 1.01 | locus YEL037C, strain rad23, stronger effect = lower value 1.02 | locus YEL061C, strain CIN8 (second series), stronger effect = lower value 1.01 | locus YEL061C, strain CIN8, stronger effect = lower value 1.01 | locus YER015W, strain faa2, stronger effect = lower value 1.02 | locus YER016W, strain bim1, stronger effect = lower value 1.02 | locus YER110C, stronger effect = lower value 0.978 | locus YER111C, strain swi4, stronger effect = lower value 1.01 | locus YER155C, strain BEM2 (second series), stronger effect = lower value 1.06 | locus YER155C, strain BEM2, stronger effect = lower value 0.994 | locus YER167W, strain BCK2, stronger effect = lower value 1 | locus YFR010W, strain ubp6, stronger effect = lower value 1.03 | locus YGL078C, strain dbp3, stronger effect = lower value 0.989 | locus YGL086W, strain mad1, stronger effect = lower value 0.999 | locus YGL167C, strain pmr1, stronger effect = lower value 1.01 | locus YGL173C, strain kem1, stronger effect = lower value 1.04 | locus YGL227W, strain vid30, stronger effect = lower value 1.01 | locus YGL240W, strain doc1, stronger effect = lower value 1.01 | locus YGL248W, strain PDE1, stronger effect = lower value 0.989 | locus YGL253W, strain hxk2, stronger effect = lower value 1.01 | locus YGR078C, strain PAC10, stronger effect = lower value 1.07 | locus YGR135W, strain pre9, stronger effect = lower value 0.991 | locus YGR229C, strain SMI1, stronger effect = lower value 1.06 | locus YGR252W, strain gcn5, stronger effect = lower value 1 | locus YHR013C, strain ard1, stronger effect = lower value 1.08 | locus YHR027C, strain rpn1, stronger effect = lower value 1.02 | locus YHR030C, strain SLT2, stronger effect = lower value 1 and 0.986 | locus YHR079C, strain IRE1 (second series), stronger effect = lower value 0.989 | locus YHR079C, strain IRE1, stronger effect = lower value 0.975 | locus YHR094C, strain hxt1, stronger effect = lower value 0.991 | locus YHR129C, strain ARP1, stronger effect = lower value 0.995 | locus YHR142W, strain chs7, stronger effect = lower value 1.01 | locus YHR200W, strain rpn10, stronger effect = lower value 0.988 | locus YIL066C, strain RNR3, stronger effect = lower value 1.01 | locus YIL073C, strain SPO22, stronger effect = lower value 1.04 | locus YIL125W, strain kgd1, stronger effect = lower value 0.991 | locus YIR030C, strain dcg1, stronger effect = lower value 0.989 | locus YJL092W, strain hpr5, stronger effect = lower value 1.02 | locus YJL095W, strain BCK1 (second series), stronger effect = lower value 1.01 | locus YJL095W, strain BCK1, stronger effect = lower value 1.01 and 0.982 | locus YJL115W, strain asf1, stronger effect = lower value 1.05 | locus YJL129C, strain trk1, stronger effect = lower value 1.02 | locus YJL134W, strain LCB3, stronger effect = lower value 0.995 | locus YJL154C, strain vps35, stronger effect = lower value 1.02 | locus YJL164C, strain tpk1, stronger effect = lower value 1.04 | locus YJL166W, strain qcr8, stronger effect = lower value 1.04 | locus YJL168C, strain set2, stronger effect = lower value 0.986 | locus YJL187C, strain SWE1 (second series), stronger effect = lower value 0.997 | locus YJL187C, strain SWE1, stronger effect = lower value 1.03 | locus YJR043C, strain POL32, stronger effect = lower value 1.01
